Assay outcomes (PubChem)
A selection: hits, their analogues and other compounds. The true share with any hit is near 6.1%.
ATXN2 expr inh – inhibitors of ATXN2 expression | HEK-293 ATXN2-luciferase reporter, luminescence, 24 h | Potency, µM (highest dose often 57 µM), most hits filed as inhibitors | 360,000 tested, 0.72% active | AID 1745845; note: nearly all actives have a fitted effect of over 55% in size
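ATXN2-luciferase reporter cells (luciferase flanked by upstream and downstream ATXN2 gene portions) were treated 24 h at 37 °C with compounds at up to 57 uM. SteadyGlo luminescence gave expression; GF-AFC fluorescence gave viability.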
TGFb SMAD3 inh – TGF-b pathway inhibition; 410,000 tested, 1.2% active; AID 588855; HepG2 CAGA-GFP TGF-b/SMAD3 reporter, GFP fluorescence, 18 h; TGF-beta stimulated, 500 pg/mL final; Potency, µM (doses to about 46.1 µM), hits mostly inhibitors; note: nearly all actives have a fitted effect of over 65% in size
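First, reporter cells (HEPG2 CAGA-GFP) rested 2 h at 37 degrees C. Next, compounds were pinned in and TGF-beta added to 500 pg/mL final. After 18 h, GFP was imaged per cell and summed per well.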
HepG2 tox-1 – kills HepG2 cells in TGF-b inhibitor counter-screen; HepG2 CAGA-GFP viability, ATP luminescence, 18 h; Potency, µM (series often up to 46.1 µM), actives largely listed as cytotoxic; 410,000 tested, 0.76% active; AID 588856
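HepG2 CAGA-GFP cells (1000/well, DMEM with 1% FBS) received compound, then TGF-beta at 500 pg/mL final, and were incubated 18 hours at 37 degrees C. Viability was read by CellTiter-Glo luminescence. Media-only wells were set as complete cell-killing and DMSO as no toxicity.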
RORg inh – blocks mouse ROR gamma transcriptional activity | P51450 | Drosophila S2 Gal4-RORgamma UAS-luciferase reporter, 20 h | Potency, µM (highest dose often 53.6 µM), most hits filed as inhibitors | 310,000 tested, 5.4% active; note: nearly all actives have a fitted effect of over 60% in size
Target sequence (P51450 whole entry, looked up, the tested form may be a part): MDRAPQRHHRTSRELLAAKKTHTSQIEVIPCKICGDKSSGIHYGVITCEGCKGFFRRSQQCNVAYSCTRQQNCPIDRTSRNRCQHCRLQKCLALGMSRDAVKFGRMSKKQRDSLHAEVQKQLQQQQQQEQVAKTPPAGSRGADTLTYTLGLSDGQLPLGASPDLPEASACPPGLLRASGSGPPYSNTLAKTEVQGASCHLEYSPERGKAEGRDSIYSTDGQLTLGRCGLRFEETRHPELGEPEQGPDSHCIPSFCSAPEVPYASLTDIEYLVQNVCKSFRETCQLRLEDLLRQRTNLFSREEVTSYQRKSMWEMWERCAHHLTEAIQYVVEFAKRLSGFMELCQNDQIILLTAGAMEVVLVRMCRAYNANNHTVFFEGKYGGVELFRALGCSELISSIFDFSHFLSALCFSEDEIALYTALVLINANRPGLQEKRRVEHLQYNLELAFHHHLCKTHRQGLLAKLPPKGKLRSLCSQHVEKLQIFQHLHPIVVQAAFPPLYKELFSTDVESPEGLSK
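Drosophila S2 cells stably expressing Gal4-DBD/mouse RORγ fusion under metallothionein promoter plus UAS-luciferase; compound 1 h, then 700 uM CuSO4 induction for 20 h at ambient temperature; inhibition read as reduced luminescence.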
S2 tox – reduces viability in counter-screen for ATXN expression inhibitors; Potency, µM (doses to about 56.7 µM), usual class: cytotoxic; S2 cells (HEK-293 line with an ATXN2-luciferase reporter) viability, CellTiter-Fluor protease fluorescence, 24 h; 400,000 tested, 0.49% active; note: nearly all actives have a fitted effect of over 40% in size
Gal4-VP16 FLuc – inhibits Gal4-VP16 luciferase reporter, ROR gamma counter-screen; Drosophila S2 Gal4-VP16 UAS-luciferase, luminescence, 20 h; Potency, µM (doses to about 53.6 µM), hits mostly inhibitors; 310,000 tested, 3.5% active;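 note: Gal4-VP16 expression switched on by copper sulfate through the metallothionein promoter; nearly all actives have a fitted effect of over 50% in size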
TGFb confirm – TGF-b pathway inhibition, cherry-pick retest; 1,600 tested, 63% active; HepG2 CAGA-GFP TGF-b reporter, GFP fluorescence, 18 h; cells stimulated with TGF-beta, 500 pg/mL; shares compounds with TGFb SMAD3 inh; Potency, µM (top dose mostly 46.1 µM), hits mostly inhibitors; note: nearly all actives have a fitted effect of over 65% in size
HepG2 tox-2 – HepG2 cytotoxicity, TGF-b inhibitor counterscreen. shares compounds with TGFb SMAD3 inh. HepG2 CAGA-GFP viability, ATP luminescence, 18 h; cells stimulated with TGF-beta, 500 pg/mL. Potency, µM (titrated, usually from 46.1 µM), usual class: inhibitors. 1,600 tested, 27% active; note: nearly all actives have a fitted effect of over 70% in size
TGFb CCL64 inh – orthogonal confirmation of TGF-b inhibitors in CCL64 cells; shares compounds with TGFb SMAD3 inh; CCL64 CAGA-GFP reporter, TGF-b stimulated, GFP fluorescence, 18 h; Potency, µM (series often up to 46.1 µM), actives largely listed as inhibitors; 1,600 tested, 41% active; note: nearly all actives have a fitted effect of over 65% in size
COP TGFb inh – TGF-b inhibition validated with COP promoter. 1,600 tested, 3% active. HepG2 COP-GFP TGF-b reporter, GFP fluorescence, 18 h; cells stimulated by added recombinant TGF-beta. shares compounds with TGFb SMAD3 inh. Potency, µM (titrated, usually from 46.1 µM), hits mostly inhibitors; note: nearly all actives have a fitted effect of over 70% in size
Each line names hits and unclear results; the compound was inactive in the other large screens (follow-up assays come after a bar, where shown). Calls come from the whole dose curve; as a rule, active = well fitted curve in the direction sought with a large enough effect; inconclusive = small, poorly fitted or top-dose-only effect, or another doubt; inactive = no such curve, though single readings can be large; an effect the other way counts as inactive or inconclusive.

C=CCOC(=O)C1=C(C)NC(SCC(=O)Nc2nccs2)=C(C#N)C1c1cccs1 (stereo not given)	TGFb SMAD3 inh inconclusive, RORg inh inconclusive, S2 tox inconclusive, Gal4-VP16 FLuc inconclusive
CC(Oc1ccc(Cl)cc1Cl)C(=O)NC1=NN(c2ccccc2)C(=O)C1 (stereo not given)	TGFb SMAD3 inh 18µM, RORg inh inconclusive | TGFb confirm inconclusive | HepG2 tox-2 inconclusive | TGFb CCL64 inh inconclusive | COP TGFb inh inactive
CN(Cc1ccccc1)S(=O)(=O)c1ccc(NC(=S)NC(=O)C2CCCCC2)cc1	TGFb SMAD3 inh 13µM, RORg inh 8.9µM, Gal4-VP16 FLuc 7.9µM | TGFb confirm 33µM | HepG2 tox-2 inconclusive | TGFb CCL64 inh inactive | COP TGFb inh inactive
COc1cccc(-c2cnc3c(NC=O)cc(-c4ccc(OC)cc4OC)cn23)c1	TGFb SMAD3 inh 4.5µM, S2 tox inconclusive (no result: RORg inh, Gal4-VP16 FLuc) | TGFb confirm 4.1µM | HepG2 tox-2 inactive | TGFb CCL64 inh 3.3µM | COP TGFb inh inactive
O=C(C1CCC(=O)N(C2CCCCCC2)C1)N1CCN(c2ccccc2Cl)CC1 (stereo not given)	TGFb SMAD3 inh 7.1µM, Gal4-VP16 FLuc inconclusive (no result: ATXN2 expr inh) | TGFb confirm inactive | HepG2 tox-2 inactive | TGFb CCL64 inh inconclusive | COP TGFb inh inactive
OCCCNc1c2ccccc2nc2ccccc12	ATXN2 expr inh inconclusive, TGFb SMAD3 inh 4.5µM, RORg inh inconclusive, S2 tox inconclusive, Gal4-VP16 FLuc inconclusive | TGFb confirm 13µM | HepG2 tox-2 13µM | TGFb CCL64 inh inconclusive | COP TGFb inh inactive
COc1ccc(CCNc2c3ccccc3nc3ccccc23)cc1OC	ATXN2 expr inh inconclusive, TGFb SMAD3 inh 16µM, S2 tox inconclusive, Gal4-VP16 FLuc inconclusive | TGFb confirm 15µM | HepG2 tox-2 21µM | TGFb CCL64 inh 26µM | COP TGFb inh inactive
Cc1ccc2nc(/N=C(\N)NC(=O)NC3CCCCC3)nc(C)c2c1	ATXN2 expr inh inconclusive, TGFb SMAD3 inh 10µM, S2 tox 28µM, Gal4-VP16 FLuc 7.1µM | TGFb confirm 12µM | HepG2 tox-2 inconclusive | TGFb CCL64 inh 16µM | COP TGFb inh inactive
O=C(c1cc(S(=O)(=O)Nc2ccccc2F)c(Cl)cc1Cl)N1CCN(CCO)CC1	TGFb SMAD3 inh inconclusive (no result: ATXN2 expr inh) | TGFb confirm inactive | HepG2 tox-2 inactive | TGFb CCL64 inh inconclusive | COP TGFb inh inactive
Cc1ncc([N+](=O)[O-])n1C	none (no result: TGFb SMAD3 inh, HepG2 tox-1, RORg inh, Gal4-VP16 FLuc)
O=C(O)c1cccc(NC(=S)N/N=C/c2cccc(O)c2)c1	ATXN2 expr inh inconclusive
CN(C)CCC(=O)C(Cc1ccccc1)c1ccccc1 (stereo not given)	TGFb SMAD3 inh 7.9µM, HepG2 tox-1 20µM (no result: RORg inh, Gal4-VP16 FLuc) | TGFb confirm 4.1µM | HepG2 tox-2 15µM | TGFb CCL64 inh 10µM | COP TGFb inh inconclusive
CCOC(=O)c1c(C)[nH]c(C(=O)OCC(=O)NCCc2ccc(OCC)c(OCC)c2)c1C	TGFb SMAD3 inh inconclusive (no result: RORg inh, Gal4-VP16 FLuc) | TGFb confirm inconclusive | HepG2 tox-2 inconclusive | TGFb CCL64 inh inactive | COP TGFb inh inactive
